In PubChem BioAssay AID485317 (Broad Institute, 2010):
Among all 290,000 compounds or so, about 11,000 (3.8%) were called active.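 Rule for the calls: active = mean replicate inhibition above about 79%, with every replicate also reaching it (limit read from the data); inconclusive = only one of the two criteria met; inactive = mean below limit and not every replicate reaching it.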 Shown is part of a subset that was picked to be rich in actives.

Target: FAD-linked sulfhydryl oxidase ALR (Homo sapiens) (UniProt P55789)
Test: inhibitors of human ALR sulfhydryl oxidase, primary screen, biochemical, H2O2 detection, HRP-luminol luminescence, single point (AID 485317)
Details: purified ALR, DTT oxidation, hits give high values, concentration not given here

Sequence of FAD-linked sulfhydryl oxidase ALR (Homo sapiens) (P55789 whole entry, looked up): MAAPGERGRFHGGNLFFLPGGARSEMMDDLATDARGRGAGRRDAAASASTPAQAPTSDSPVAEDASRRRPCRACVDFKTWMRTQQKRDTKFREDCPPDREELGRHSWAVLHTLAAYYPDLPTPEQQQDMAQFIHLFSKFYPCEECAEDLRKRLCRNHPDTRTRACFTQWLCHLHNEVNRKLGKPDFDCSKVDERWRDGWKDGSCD

| SMILES | inhibition |
| --- | --- |
| COc1ccc(C(=O)O)cc1S(=O)(=O)NCc1cccnc1 | -5.82% (inactive) |
| O=C(OCc1nc2ccccc2[nH]1)C1CCCCC1 | 0.03% (inactive) |
| CC(=NCc1ccco1)C1=C(O)c2ccccc2C1=O | 2.24% (inactive) |
| CCCCn1c(N)c(N(CC(C)C)C(=O)C2CSC3(C)CCC(=O)N23)c(=O)[nH]c1=O (configuration not stated) | -0.99% (inactive) |
| C[C@H](NC(=O)c1[nH]cnc1C(=O)Nc1nccs1)c1ccccc1 | -11.7% (inactive) |
| Cc1ccsc1C(=O)NC1CCCCC1C (configuration not stated) | -1.25% (inactive) |
| Cc1cc(SCC(=O)c2ccccc2)nc(SCC(=O)c2ccccc2)n1 | 1.19% (inactive) |
| COc1ccc(C(=O)NNc2cc(C)nc(NNC(=O)c3ccc(OC)cc3)n2)cc1 | 12.7% (inactive) |
| CC(C)Cn1c(CCC(=O)O)ccc1-c1cccs1 | 98.9% (active) |
| Cc1noc(NS(=O)(=O)c2ccc(NC(=O)C34CCC(CC3)C4)cc2)c1C | 6.47% (inactive) |
| COc1ccc(Br)cc1/C=N/NC(=O)c1cccc(S(=O)(=O)N2CCOCC2)c1 | -1.11% (inactive) |
| COCCNC(=O)CN1C(=O)CSc2ncccc21 | 95.3% (active) |
| O=C(O)c1ccccc1CSc1nc2ccccc2s1 | 98.5% (active) |
| NC(=O)NC(CC(=O)NNC(=O)c1ccccn1)c1ccc(Cl)cc1 (configuration not stated) | -14% (inactive) |
| CN(N)c1nc(N2CCCC2)nc(N2CCCC2)n1 | -6.99% (inactive) |
| Cn1cc(Cl)c(C(=O)NNC(=S)Nc2cccc(Cl)c2)n1 | 89.2% (active) |
| Cc1ccc(S(=O)(=O)NC(C)C(=O)NCc2ccc(Cl)cc2)cc1 (configuration not stated) | 10.6% (inactive) |
| CCCCCCc1cc2cc(-c3nnc(-c4ccccc4)o3)c(=O)oc2cc1O | 1.08% (inactive) |
| O=C(O)c1ccccc1NC(=O)c1ccccc1-c1ccccc1C(=O)O | -5.64% (inactive) |
| Cc1ccc(N2C(=O)C3C(c4ccccc4)(C2=O)C3(c2ccccc2)c2ccccc2)cc1 (configuration not stated) | -4.39% (inactive) |
| CC[C@@]12C(=O)N(c3ccccc3)C(=O)N1[C@H](c1ccc(Br)cc1)[C@@H]1C(=O)N(C(C)(C)C)C(=O)[C@@H]12 | -9.54% (inactive) |
| O=C(NCCCN1CCOCC1)c1cnn2c(-c3ccccc3)cc(-c3ccccc3)nc12 | 94.1% (active) |
| Cn1c(=O)n(Cc2ccco2)c(=N)c2c3c(sc21)CCCC3 | 3.35% (inactive) |
| COCCN(CCOC)S(=O)(=O)NC[C@H]1O[C@@H](n2cnc3c(N)ncnc32)[C@H](O)[C@@H]1O | 2.26% (inactive) |
| NS(=O)(=O)c1ccc(N=Nc2c(O)[nH]c3ccc(Br)cc23)cc1 | -3.47% (inactive) |
| CCCOC(=O)Nc1sc2c(c1C(=O)OCC)CCC2 | 46.6% (inactive) |

| SMILES | inhibition |
| --- | --- |
| CN(CCc1ccccc1)C(=O)c1cccc(NC(=O)Cc2ccc([N+](=O)[O-])cc2)c1 | 1% (inactive) |
| C=CC(COCc1ccccc1)N(CC(=O)OC)S(=O)(=O)c1cc(Br)ccc1OC (configuration not stated) | -15.6% (inactive) |
| O=C(COC(=O)CCOc1ccccc1)Nc1cc(S(=O)(=O)N2CCCCC2)ccc1Cl | 4.02% (inactive) |
| CSc1nc(C)cc(SC(C(C)=O)C(=O)Nc2ccccc2)n1 (configuration not stated) | 92.7% (active) |
| COc1ccc(-c2c3c(=O)n(C)c(=O)n(C)c3cn2-c2cccc(OC)c2)cc1 | -5.98% (inactive) |
| CCC1(c2ccccc2)NC(=O)N(CC(=O)c2ccc3c(c2)OCO3)C1=O (configuration not stated) | 0.023% (inactive) |
| Cc1cccc(N=C2SC(C)CN2C(=O)CN2C(=O)NC3(CCCC3)C2=O)c1 (configuration not stated) | 2.77% (inactive) |
| COc1ccc(/C=C2/SC(=O)N(CCCCCC(=O)Nc3ccccc3C(=O)O)C2=S)cc1 | 98.9% (active) |
| CCCCn1c(N)c(N(CCOC)C(=O)c2cccc(S(=O)(=O)N3CCCCC3)c2)c(=O)[nH]c1=O | -6.18% (inactive) |
| CN(C)c1ccc(/C=N/NC(=O)c2ccc(Cn3cc(Br)cn3)o2)cc1 | 98.5% (active) |
| COc1ccc(CNCCCO)cc1OC | 1.87% (inactive) |
| O=C(Nc1ccccc1C(=O)O)c1ccc(N2C(=O)C3CC=CCC3C2=O)cc1 (configuration not stated) | 2.58% (inactive) |
| O=C(CCc1ccccc1F)N1CCN(c2ccccc2)CC1 | 88% (active) |
| Cc1ccc(NC2(C#N)C(=O)Nc3ccccc32)cc1 (configuration not stated) | 97.6% (active) |
| COc1ccc(-c2cc(C(=O)N(C)CC(=O)Nc3ccccc3Cl)c3ccccc3n2)cc1OC | -3.41% (inactive) |
| Cc1ccc(CNC(=O)COC(=O)C2CCC2)cc1 | 2.97% (inactive) |
| C(=N/Nc1cc(N2CCOCC2)nc(N2CCOCC2)n1)/c1ccccc1 | 34.6% (inactive) |
| CCCCN(C(=O)C1=NN(c2cc(C)ccc2C)C(=O)CC1)c1c(N)n(CCC)c(=O)[nH]c1=O | 0.0423% (inactive) |
| COc1ccc(S(=O)(=O)N2CCN(C(C)C(=O)Nc3ccc(C(C)C)cc3)CC2)cc1 (configuration not stated) | -3.15% (inactive) |
| O=C(NCC1CC1)c1onc(CSc2ccccc2)c1C(=O)NCC1CC1 | -11.1% (inactive) |
| CC(OC(=O)c1c(F)cccc1F)C(=O)NCCC1=CCCCC1 (configuration not stated) | -6.45% (inactive) |
| Oc1c(C(c2ccco2)N2CCC3(CC2)OCCO3)sc2ncnn12 (configuration not stated) | -33.4% (inactive) |
| COCCCn1c(SCC(=O)Nc2oc(C)c3c(C)n[nH]c(=O)c23)nc2sc3c(c2c1=O)CCC3 | -9.92% (inactive) |
| CSc1ccc(S(=O)(=O)NCC(=O)OCC(=O)NC2(C#N)CCCCC2)cc1[N+](=O)[O-] | -5.06% (inactive) |
| CCC(C)N(C(=O)COC(=O)c1nc(Cl)ccc1Cl)C1CCS(=O)(=O)C1 (configuration not stated) | 0.398% (inactive) |
| O=C(Nc1ccccc1N1CCCC1)c1ccc(F)c(S(=O)(=O)N2CCOCC2)c1 | 43.8% (inactive) |

| SMILES | inhibition |
| --- | --- |
| O=C(O)c1cccc(NC(=O)c2cc(-c3cccc(Cl)c3)nc3ccccc23)c1 | 98.6% (active) |
| COc1cccc(CC(=O)OCC(=O)NCc2ccc3c(c2)OCO3)c1 | -0.907% (inactive) |
| Cc1ccccc1NC(=O)Cc1nc(COC(=O)c2cccnc2Cl)cs1 | 31.8% (inactive) |
| CC(=O)N1CC(=O)N(CC(=O)Nc2ccc(Br)cc2)C1=S | 99.4% (active) |
| COc1ccc(-c2nn(-c3ccccc3)cc2/C=C2/SC(=S)N(CCCC(=O)O)C2=O)c(C)c1 | 3% (inactive) |
| COc1ccc(NC(=O)CSc2nc(NS(=O)(=O)c3ccc(C)cc3)cc(=O)[nH]2)cc1 | 98.9% (active) |
| O=C(Nc1ccc2nc3n(c(=O)c2c1)CCCC3)c1ccc(Cl)nc1 | 0.685% (inactive) |
| N#Cc1c(-c2ccc(F)cc2)nc(-c2ccccc2)[nH]c1=O | 47.4% (inactive) |
| CCOc1cc(/C=C2\C(=N)N3N=C(C)SC3=NC2=O)ccc1OCCOc1ccccc1 | -3.65% (inactive) |
| CCC(=O)NC(=S)Nc1ccc(NC(=O)c2ccco2)c(Cl)c1 | -18.1% (inactive) |
| NS(=O)(=O)c1ccc(CCNC(=O)CN2C(=O)c3ccccc3S2(=O)=O)cc1 | 20.2% (inactive) |
| COc1ccccc1NC(=O)COC(=O)CNC(=O)C1CCCCC1 | -0.565% (inactive) |
| C/C(CC(=O)Nc1ccc(Cl)cc1)=N\NC(=O)C(=O)NCCO | 96.1% (active) |
| CCCCCCNC(=O)CSc1nccn1Cc1ccccc1 | -0.072% (inactive) |
| c1ccc(Nc2n[nH]nc2-c2ccccc2)cc1 | 100% (active) |
| CNC[C@@H]1Oc2c(NS(C)(=O)=O)cccc2C(=O)N([C@@H](C)CO)C[C@H]1C | 6.23% (inactive) |
| CCCCCCCN=C(C)c1ccccc1O | -17.6% (inactive) |
| COc1ccc(-c2cc(C(=O)Nc3ccccc3O)c3ccccc3n2)cc1 | -22.7% (inactive) |
| CN(C)/C=C1\C=C(c2ccccc2)OC1=O | -9.29% (inactive) |
| COc1cc(C2C(C(=O)c3ccc(C)o3)=C(O)C(=O)N2CCc2ccccc2)ccc1O (configuration not stated) | 51.3% (inactive) |
| CN(c1ccccc1)S(=O)(=O)c1cc(C(=O)Nc2nc3ccccc3[nH]2)ccc1Cl | 94.8% (active) |
| CN(CC(=O)Nc1c(Cl)cccc1Cl)C(=O)CC1OC(=O)c2ccccc21 (configuration not stated) | 1.28% (inactive) |
| COc1ccc(/C(C)=N/NC(=O)c2ccc3nc[nH]c3c2)cc1 | -6.54% (inactive) |
| CCOC(=O)CSC1=C(C#N)C(c2ccco2)C(C(=O)OCc2ccccc2)=C(C)N1 (configuration not stated) | -2.61% (inactive) |
| O=C(/C=C/c1cccc([N+](=O)[O-])c1)NCCSCc1ccco1 | 98.5% (active) |
| Cc1ccc(S(=O)(=O)N2[C@@H](c3ccccc3F)C(C(=O)O)=CC[C@H]2c2ccc(Cl)cc2)cc1 | 2.55% (inactive) |

| SMILES | inhibition |
| --- | --- |
| O=C(NCC#CCSc1nnc(-c2cccc3ccccc23)o1)c1cccs1 | -4.12% (inactive) |
| COc1ccc(-c2nc(SCC(=O)N3CCCC3)n[nH]2)cc1 | -0.237% (inactive) |
| CCOC(=O)N1CCN(C(=O)c2ccccc2SCC(=O)NCC2CCCCC2)CC1 | -0.603% (inactive) |
| CC(C)NC(=O)Nc1cccc2c1O[C@H](CN(C)S(=O)(=O)c1cccs1)[C@@H](C)CN([C@H](C)CO)C2=O | 0.238% (inactive) |
| CCOC(=O)c1cc(Sc2ccccc2N)cc(C(=O)OCC)n1 | -11.9% (inactive) |
| COc1ccc(-c2csc(Cc3nc(O)cs3)n2)cc1 | 86.8% (active) |
| OCCNc1nc(Nc2ccc(Cl)c(Cl)c2)nc2ccccc12 | 19.6% (inactive) |
| O=C1CSC(c2ccccc2)N1c1nc(-c2ccc(Cl)cc2Cl)cs1 (configuration not stated) | -3% (inactive) |
| Oc1ccc(-c2nnc(Nc3ccccc3)c3ccccc23)cc1 | 98.8% (active) |
| O=C(/C=C/c1ccccc1[N+](=O)[O-])NCC1CCCO1 (configuration not stated) | -4.47% (inactive) |
| CC1CCc2sc(C(=O)NCC(c3ccco3)N3CCCCC3)cc2C1 (configuration not stated) | -3.3% (inactive) |
| COc1cccc2[nH]c(C(=O)NCCc3ccccc3)cc12 | -7.11% (inactive) |
| CCCCn1c(N)c(N(CCOC)C(=O)c2cccc(S(=O)(=O)N(C)c3ccccc3)c2)c(=O)[nH]c1=O | -2.15% (inactive) |
| COC(=O)c1cccc(NC(=O)CSc2nc(C)cc(=O)[nH]2)c1 | 98.5% (active) |
| N#CCC(=O)N/N=C/c1ccc(SCC(=O)Nc2ccccc2)o1 | 93.3% (active) |
| COc1ccc(-c2c(C#Cc3ccccc3)c3ccccc3n2C)cc1 | -4.24% (inactive) |
| COc1cc(OC)cc(-c2c(C#Cc3ccsc3)c3cc(-c4ccc(SC)cc4)ccc3n2C)c1 | -4.93% (inactive) |
| Nc1c(-c2ccccc2)nnn1Cc1ccccc1 | -6.35% (inactive) |
| Cc1cc2nnc(SCC(=O)N3CCN(c4ccccc4)CC3)n2c(N)n1 | 98% (active) |
| COc1ccc(-c2c(-c3cc(OC)cc(OC)c3)n(C)c3ccc(-c4ccn[nH]4)cc23)cc1 | -7.81% (inactive) |
| CCN(CC(=O)Nc1ccccc1C(F)(F)F)C(=O)CSCc1c(C)noc1C | 6.19% (inactive) |
| O=C(NC(=S)Nc1ccc(NC(=O)c2cccs2)cc1)c1ccc([N+](=O)[O-])cc1 | -3.61% (inactive) |
| COC(=O)CN1C(=S)N(c2ccccc2)C(=O)C1CC(=O)Nc1ccc(Cl)cc1 (configuration not stated) | 1.89% (inactive) |
| CCOC(=O)c1c(C)oc2cc(Sc3ccccc3)c(O)c(O)c12 | -12.1% (inactive) |
